# SW480 rerep – DNA re-replication induction in SW480 cells. Potency, µM (highest dose often 46.1 µM), for inactives: top-dose re-replication activation, actives largely listed as activators. 340,000 compounds, 1.8% hits. SW480 DNA re-replication, Hoechst DNA content imaging, 48 h; also: potency is read from the fitted curve at half-maximal effect; % of control where 0% means no effect; nearly all actives have a fitted effect of over 55% in size
#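 Image-based read-out: total Hoechst fluorescence of nuclei (405 nm excitation, 500-530 nm emission), with hits raising the fraction of high-intensity nuclei. SW480 colon cells incubated 48 hr with compounds at 37 C.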
# MCF10A rereplic – induces DNA re-replication in MCF 10a normal breast cells | MCF 10A DNA re-replication, Hoechst nuclear intensity, 48 h | Potency, µM (top dose mostly 46.1 µM), for inactives: top-dose activity, positive = re-replication, most hits filed as activators | 350,000 compounds, 2.9% hits; also: potency is read from the fitted curve at half-maximal effect; % of control where 0% means no effect; nearly all actives have a fitted effect of over 50% in size
# BCR signal inh – inhibitors of chronic active B-cell receptor signaling. ABC-DLBCL IkBa-CBG/CBR reporter, luminescence ratio, 4 h. Potency, µM (top dose mostly 46.1 µM), for inactives: at the top dose activity change, negative = inhibition, actives largely listed as inhibitors. 340,000 compounds, 0.05% hits; active = well fitted inhibition curve with a large enough effect in the signal ratio, with a control signal flat, not every such curve was filed as active; inconclusive = small, poorly fitted or top-dose-only effect, or effect the other way, or a change in a side signal; the % refers to the signal ratio;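 also: potency is read from the fitted curve at half-maximal effect; plate controls were basal doxycycline-induced cells for no effect and cells given 10 µM MG132 for full effect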
#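 Concentration-response series (up to 46 uM) were applied to TMD8 dual-reporter cells for 4 h at 37C with doxycycline. Green/red ratio, after filter-overlap correction, defined %Activity; red signal alone was normalised to basal cells and zero luminescence.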
# DT40 TDP1 no CPT – qHTS for Inhibitors of human tyrosyl-DNA phosphodiesterase 1 (TDP1): qHTS in cells in absence of CPT; DT40 Tdp1-/- hTDP1 cells, no CPT, ATP luminescence, 48 h; 420,000 compounds, 15% hits; AID 686978, 2013; Potency, µM (top dose mostly 46.2 µM), inactives show at the highest dose activity change, negative = growth inhibition, hits mostly inhibitors; also: potency is read from the fitted curve at half-maximal effect; % is scaled to controls: 0 for no effect and ±100 for the full control effect; nearly all actives have a fitted effect of over 55% in size
#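 Readout: luminescence from CellTiter-Glo after 30 min in the dark at RT. Cells: DT40 Tdp1-/- with stable hTDP1, 400/well. Exposure: compounds alone, ≥48 hr, 37 °C.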
# IL-1B inflam inh – blocks inflammasome-driven IL-1 beta release; AID 743279; 360,000 compounds, 4.7% hits; THP-1 LPS/ATP IL-1B secretion, AlphaLISA, 16 h; stronger effect = lower value; activity change, % at 57.5 µM; in the data active = activity change below about -50%; inconclusive = mostly about -30% to -49%; also: % is scaled to controls: 0 for no effect and ±100 for the full control effect
#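 THP-1 cells pretreated 1 hr with compounds (up to 57.5 uM final), then stimulated with LPS (250 ng/mL final) plus ATP (1.25 mM final); secreted IL-1B measured by AlphaLISA after 16 hr, decreased signal indicating inhibition.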
# TDP1 cell CPT – growth inhibition of DT40 Tdp1-/-;hTDP1 cells with camptothecin (screen for TDP1 inhibitors) | chicken DT40 Tdp1-/-;hTDP1 cells + 20 nM CPT, ATP luminescence, 48 h | AID 686979 | 420,000 compounds, 12% hits | Potency, µM (top dose mostly 46.2 µM), for inactives: at the highest dose activity change, negative = growth inhibition, hits mostly inhibitors; also: potency is read from the fitted curve at half-maximal effect; % is scaled to controls: 0 for no effect and ±100 for the full control effect; nearly all actives have a fitted effect of over 55% in size
#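 Chicken DT40 Tdp1-/- cells stably complemented with human TDP1 were seeded at 400 cells/well in medium containing 20 nM camptothecin, exposed to pin-transferred compounds, and grown at 37 °C for at least 48 hr. Viability was read as ATP luminescence.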
# * marks the source's active call; other numbers are inactive results; i = inactive; ? = inconclusive; / = not tested or not shown; [ ] = dose if it differs, or a comment. In the library only some 19% were active in any assay of this set; here they are far more common. Unless noted, calls follow the shape of the dose curve; as a rule, active = well fitted curve in the direction sought with a large enough effect; inconclusive = small, poorly fitted or top-dose-only effect, or another doubt; inactive = no such curve, though single readings can be large; an effect the other way counts as inactive or inconclusive.
SMILES,SW480 rerep,MCF10A rereplic,BCR signal inh,DT40 TDP1 no CPT,IL-1B inflam inh,TDP1 cell CPT
Cn1c(=O)[nH]c(=O)c2c1nc(CN1CCN(c3cccc(Cl)c3)CC1)n2Cc1ccccc1Cl,-11%,9%,-2%,15µM*,17,?
CN1C(=O)CC(C(=O)Nc2ccccc2F)SC1=Nc1ccc2c(c1)OCO2 (stereo unspecified),-5%,0%,-2%,-15%,20,17%
CSCCC(=O)N1CCC(n2nccc2NC(=O)CCCc2ccccc2)CC1,-5%,?,6%,-26%,0,-19%
Cc1ccc(C)c(N2CCN(C(=O)c3cc(C)nc4c3c(C)nn4-c3ccccc3)CC2)c1,/,/,/,18µM*,/,?
COc1ccc2cc(CN(Cc3cccs3)Cc3nnnn3Cc3ccccc3)c(=O)[nH]c2c1,2%,6%,?,?,-1,?
Cc1ccc2c(C)c(C(=O)N(Cc3ccc(F)cc3)C3CCS(=O)(=O)C3)oc2c1 (stereo unspecified),?,21%,-1%,?,?,?
Cc1ccc(S(=O)(=O)N(CC(=O)NCc2ccccc2Cl)C(=O)N2CCN(C)CC2)cc1,-62%,-14%,-2%,-1%,8,?
Cc1ccc(Nc2c([N+](=O)[O-])ccc3nonc23)cc1C,-30%,0%,?,2%,-16,-3%
CN1CCN(C(=O)C2=C[C@@H](c3csc4ccccc34)C[C@@H](OCc3ccc(CO)cc3)O2)CC1,-5%,6%,2%,18µM*,?,21µM*
Fc1cccc(Nc2nc3ccccc3n3nnnc23)c1,14%,5%,?,?,46,?
COC(=O)CCC(=O)NNC(=O)C1CC1(c1ccccc1)c1ccccc1 (stereo unspecified),-17%,10%,0%,11%,22,-4%
CC1(C)Cc2c(sc(NC(=O)c3ccc(C(=O)c4ccccc4)cc3)c2C#N)C(C)(C)N1,-1%,?,1%,-17%,i,-3%
C[C@@H]1CN(Cc2ccc3c(c2)CN(Cc2cccc(O)c2)CCO3)C[C@H](C)O1,/,/,/,?,/,-1%[9.04 µM]
COc1cccc2sc3ccc(C#CC4(N)CCCCC4)cc3c(=O)c12,27%,?,?,15µM*,-61*,16µM*
CC(C)Oc1cc(F)ccc1-c1cc(C(=O)NCC2CCCCC2)[nH]n1,/,/,/,?,-13,-22%
O=C(c1ccc2c(c1)N(Cc1ccccc1)C(=O)c1ccccc1S2(=O)=O)N1CCN(Cc2ccccc2)CC1,/,/,/,7.3µM*,/,10µM*
C=CCNC(=O)N1CCC(c2nc3ccccc3s2)CC1,-2%,14%,2%,2%,20,-11%
NC(=O)c1nn(CC(=O)Nc2cccc(S(=O)(=O)N3CCCC3)c2)c(=O)c2ccccc12,-9%,0%,-6%,-1%,15,-26%
COc1cc(OC)c(NC(=O)C2CCN(S(=O)(=O)c3ccc4c(c3)CC(C)N4C(C)=O)CC2)cc1Cl (stereo unspecified),26%,25%,2%,?,-1,21µM*
CN(C)S(=O)(=O)N1CCCC(C(=O)c2ccc(-c3ccccc3)cc2)C1 (stereo unspecified),10%,1%,-6%,23µM*,-23,?
N=c1cc(C2(O)CCCCC2)n2c(nc3ccccc32)s1,?,18µM*,?,?,?,?
CC(=O)Oc1cccc(N2C(=O)c3cccc4c([N+](=O)[O-])ccc(c34)C2=O)c1,?,21µM*,?,2.9µM*,-95*,2.3µM*
COc1cccc(CNC(=O)Cn2c(=O)oc3cc(S(=O)(=O)N4CCCC4)ccc32)c1,/,/,/,23µM*,/,?
CCOCCCN1CN(Cc2ccccc2)CNC1=S,-61%,0%,2%,6%,5,8%
COc1cccc(NC(=O)c2ccc(NC(=O)C3CC(=O)OC34CCCCC4)cc2)c1 (stereo unspecified),-4%,-1%,?,?,0,18µM*
SMILES,SW480 rerep,MCF10A rereplic,BCR signal inh,DT40 TDP1 no CPT,IL-1B inflam inh,TDP1 cell CPT
Cc1ccc(C)c(NC(=O)CSc2nc(=O)n(Cc3ccccn3)c3c2CCC3)c1,/,/,-2%,?,/,-3%
COc1ccc(NC(=O)c2cc3c(-c4ccc(OC)c(OC)c4)nn(C)c3s2)cc1OC,?,18%,?,21µM*,?,18µM*
COC(=O)C1=COC(O[C@H]2OC(CO)[C@H](O)C(O)C2O)[C@H]2C1C(=O)C[C@@H]2C (stereo partly specified),/,/,/,-9%[9.04 µM],/,4%[9.04 µM]
Cc1occc1C(=O)N1CCCC(CO)(Cc2ccc(F)cc2F)C1 (stereo unspecified),-6%,0%,0%,-23%,-12,-2%
Cc1cc(Br)ccc1NC(=O)C(C)c1ccc([N+](=O)[O-])cc1 (stereo unspecified),-45%,15%,-1%,26µM*,-15,?
CCC(CC)C(=O)c1c[nH]c(C(=O)O)c1,?,1%,1%,-10%,11,7%
Cc1nc([N+](=O)[O-])c(Sc2nc3ccccc3n2C)n1Cc1ccccc1,?,15µM*,?,5.2µM*,-105*,?
CC(C)(C)c1ccc(NC(=O)N2CCCN(c3ccc([N+](=O)[O-])cn3)CC2)cc1,2%,-13%,10%,26µM*,/,?
O=C(O)CC(NNC(=O)c1ccccc1)C(=O)Nc1cccc([N+](=O)[O-])c1 (stereo unspecified),-8%,2%,?,28%,-8,2%
Cc1ccc(NC(=O)COC(=O)Cn2cnc3c2c(=O)n(C)c(=O)n3C)c(Cl)c1,?,0%[9.22 µM],-2%,-21%,-4,1%
Cc1cccc(NC(=O)c2c(O)c3ccccc3n(C)c2=O)c1,6%,9%,-1%,15µM*,8,?
COc1cccc(C(C)(O)c2nc(-c3cccc(C(F)(F)F)c3)cs2)c1 (stereo unspecified),/,/,/,?,-7,?
Cc1ccc2nc(NCCCO)nc(-c3ccccc3)c2c1,?,?,?,12µM*,-4,13µM*
COc1ccc(CC(=O)Nc2ccc(-c3nc4ccccc4s3)cc2Cl)cc1OC,/,/,13%,?,/,?
COc1ccc(S(=O)(=O)N2CCOCC2)cc1NC(=O)COC(=O)c1oc2ccccc2c1C,-7%,15%,6%,?,-17,-10%
